Data reported in PubChem BioAssay.
Values joined by “and” are separate entries in the source; they are usually repeats but may differ in a detail not shown here. Equal values may be shown once. Results filed as inconclusive are left out. Active and inactive are the calls of the source.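 How the source made its calls, unless noted: active means normalized viability below 100% at a tested concentration; inactive means the rest.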

What was measured:
[1] = growth inhibition of DIPG glioma cells, dose response, cell-based, SU-DIPG-XVII, MIPE5.0, CellTiter-Glo, qHTS (AID 1347060; cut-off not given, nearly all actives have AC50 up to about 26 µM;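 on AC50: cells exposed to compound for 48 hours before viability readout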); conditions: SU-DIPG-XVII viability, CellTiter-Glo ATP luminescence
[2] = growth inhibition of DIPG glioma cells, dose response, cell-based, SU-DIPG-XIII, MIPE4.0, CellTiter-Glo, qHTS (AID 1347061; cut-off not given, nearly all actives have AC50 up to about 37 µM;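 further: cells exposed to compound for 48 hours before readout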); conditions: SU-DIPG-XIII viability, CellTiter-Glo ATP luminescence
[3] = growth inhibition of DIPG glioma cells, dose response, cell-based, JHH-DIPG-1, MIPE4.0, CellTiter-Glo, qHTS (AID 1347062; cut-off not given, nearly all actives have AC50 up to about 27 µM;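 on AC50: cells exposed to compound for two days before readout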); conditions: JHH-DIPG-1 viability, CellTiter-Glo ATP luminescence
[4] = growth inhibition of DIPG glioma cells, dose response, cell-based, SU-DIPG-IV, MIPE4.0, CellTiter-Glo, qHTS (AID 1347063; cut-off not given, nearly all actives have AC50 up to about 30 µM;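 further: compound exposure lasted 48 hours before the viability readout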); conditions: SU-DIPG-IV viability, CellTiter-Glo ATP luminescence
[5] = SU-DIPG-VI glioma cell viability, MIPE4.0 library, CellTiter-Glo luminescence, qHTS (AID 1347066; cut-off not given, nearly all actives have AC50 up to about 30 µM;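 further: cells exposed to compound for 48 hours before readout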); conditions: CellTiter-Glo ATP luminescence
[6] = JHH-DIPG-1 glioma cell viability, MIPE5.0 library, CellTiter-Glo luminescence, qHTS (AID 1347067; cut-off not given, nearly all actives have AC50 up to about 26 µM;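 further: cells exposed to compound for 48 hours before readout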); conditions: JHH-DIPG-1 glioma viability, CellTiter-Glo ATP luminescence
[7] = SU-DIPG-XXV glioma cell viability, MIPE5.0 library, qHTS (AID 1347068; cut-off not given, nearly all actives have IC50 up to about 30 µM)
[8] = sensitizers of A549 cells to miR-34 induction, primary screen, imaging, A549 dox-inducible miR-34, nuclei and caspase counts (AID 1347080;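 active means compounds whose cell count with miR-34 switched on is under 0.7 times the count with it off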); conditions: A549 miR-34 inducible, Hoechst nuclei count, 48 h
[9] = survival rescue of mitochondrial mutant cells in low glucose, primary screen, MELAS cybrids, Rieske KO mouse fibroblasts, CellTiter-Glo (AID 1508586;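 active means mean z-score across replicates of 1.96 or higher in either the MELAS or the Rieske mutant cell line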;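 further: z relative to plate mean and SD of compound and empty wells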)
[10] = LFS_MB_P medulloblastoma growth inhibition, cell-based, chromothripsis tumors, cisplatin or BGB combos (AID 1671449; in the data active means inhibition above about 80%;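 further: cells exposed for 96 hours; 0% = vehicle DMSO and 100% = killing by high DMSO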); conditions: LFS_MB_P medulloblastoma cells
[11] = HDN33 neuroblastoma growth inhibition, cell-based, chromothripsis tumors, cisplatin or BGB combos (AID 1671450; in the data active means inhibition above about 80%;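 further: cells exposed to compound for four days; 0% = vehicle DMSO and 100% = cell killing by high DMSO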); conditions: HDN33 neuroblastoma cells, stronger effect = higher value
[12] = ICB984 medulloblastoma cell growth inhibition, synergistic combos for chromothripsis tumors, cisplatin or BGB combos (AID 1671451; call rule not given here;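 further: cells exposed for 96 hours before readout; 0% = vehicle DMSO and 100% = killing by high DMSO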); conditions: ICB984 medulloblastoma cells, drug combinations, stronger effect = higher value
[13] = HTB85 osteosarcoma cell growth inhibition, synergistic combos for chromothripsis tumors, BGB or cisplatin IC20 combos (AID 1671453; in the data active means inhibition above about 80%;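 further: cells exposed for 96 hours before readout; 0% = vehicle DMSO and 100% = high DMSO killing control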); conditions: HTB85 osteosarcoma cells, drug combinations, stronger effect = higher value
[14] = MDA-MB-436 breast carcinoma cell growth inhibition, synergistic combos for chromothripsis tumors, BGB or cisplatin combos (AID 1671458; call rule not given here;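 further: cells exposed for 96 hours; 0% = vehicle DMSO and 100% = killing by high DMSO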); conditions: MDA-MB-436 breast carcinoma growth inhibition, drug combinations, stronger effect = higher value
[15] = growth inhibition of BT084 medulloblastoma cells, cell-based, ICGC_MB145, cisplatin and BGB IC40 combos (AID 1671461; in the data active means inhibition above about 80%;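 further: cells exposed to drugs for 96 hours; 0% = vehicle DMSO and 100% = high DMSO full killing control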); conditions: drug combinations, stronger effect = higher value
[16] = growth inhibition of RCMB18 medulloblastoma cells, cell-based, cisplatin and BGB IC40 combos (AID 1671462; in the data active means inhibition above about 80%;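 further: cells exposed to compound for four days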); conditions: stronger effect = higher value
[17] = growth inhibition of DIPG glioma cells, dose response, cell-based, SU-DIPG-XIII, MIPE5.0, CellTiter-Glo, qHTS (AID 1347064; cut-off not given, nearly all actives have AC50 up to about 23 µM); conditions: SU-DIPG-XIII viability, CellTiter-Glo ATP luminescence
[18] = viability loss in pontine glioma line – cell-based, SU-DIPG-XXV, MIPE5.0, CellTiter-Glo, qHTS, dose response (AID 1347065; cut-off not given, nearly all actives have AC50 up to about 26 µM;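 further: cells exposed to compound for 48 hours before ATP readout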); conditions: CellTiter-Glo ATP luminescence
[19] = modifiers of HSF1 nuclear foci, imaging, Selleck Cancer Library (AID 1347162; in the data active means plate-normalised HSF1 focus index below about 0.46); conditions: human cells, at 10 µM; SSMD: measured here: HSF1 foci SSMD mean; cell count: measured here: cell number; plate-normalised HSF1 focus index: stronger effect = lower value
[20] = ovarian cancer cell viability with rucaparib, profiling panel, oncology-focused library, rucaparib conditional (AID 1508598); conditions: patient-derived ovarian cancer cells, CellTiter-Glo viability, 144 h, stronger effect = lower value
[21] = stronger effect = lower value, cell number ratio, induced over uninduced
[22] = measured here: relative caspase fold change +Dox/-Dox
[23] = measured here: total cells with miR-34 induction, stronger effect = lower value
[24] = measured here: total cells without miR-34 induction
[25] = MELAS cybrid survival, CellTiter-Glo 48 h, stronger effect = higher value
[26] = Rieske KO mouse fibroblast survival, CellTiter-Glo 72 h

SMILES: COc1cc2c(cc1-c1c(C)noc1C)ncc1[nH]c(=O)n([C@H](C)c3ccccn3)c12
- outcome [1]: inactive
- AC50 [2]: 10.5 µM (active)
- AC50 [3]: 23.5 µM (active)
- AC50 [4]: 13.2 µM (active)
- AC50 [5]: 4.18 µM (active)
- outcome [6]: inactive
- outcome [7]: inactive

SMILES: CN1CCc2c(c3ccccc3n2Cc2ccc(C(=O)NO)cc2)C1
- AC50 [1]: 23.5 µM (active)
- outcome [2]: inactive
- AC50 [3]: 23.5 µM (active)
- AC50 [4]: 20.9 µM (active)
- AC50 [6]: 20.9 µM (active)
- outcome [7]: inactive
- fold change [8, 21]: 0.909 (inactive) and 0.928 (inactive)
- fold change [8, 22]: 0.692 and 0.727
- cell count [8, 23]: 8690 and 9370
- cell count [8, 24]: 9560 and 10100
- z-score [9, 25]: -0.421 (inactive) and -0.386 (inactive)
- z-score [9, 26]: 1.15 and -0.701
- inhibition ([10]; at 0.5 µM, stronger effect = higher value): -24.1% (inactive) and -14.7% (inactive)
- inhibition ([10]; measured here: combination with BGB IC20, at 0.005 µM): -28.6% and -21.3%
- inhibition ([10]; measured here: combination with BGB IC40, at 0.005 µM): -40.9% and -27%
- inhibition ([10]; measured here: combination with BGB IC40, at 0.05 µM): -19.2% and -45.3%
- inhibition ([10]; measured here: combination with cisplatin, at 0.5 µM, stronger effect = higher value): -23.9% and 9.39%
- inhibition ([10]; measured here: combination with cisplatin, at 5 µM, stronger effect = higher value): -11.8% and 7.46%
- inhibition ([11]; BGB combo, at 5 µM): 2.45% and 27.4%
- inhibition ([11]; at 0.5 µM): 4.53% (inactive) and -0.32% (inactive)
- inhibition ([11]; cisplatin combo, at 5 µM): 19.6% and 28.9%
- inhibition ([11]; measured here: with BGB IC20 combination, at 0.5 µM): -5.55% and 4.06%
- inhibition ([11]; measured here: with cisplatin IC20 combination, at 0.5 µM): 15% and 5.2%
- inhibition ([11]; single agent, at 5 µM): 25.9% and 54.8%
- inhibition ([12]; BGB IC20 combo, at 0.005 µM): 22.3% and -11.7%
- inhibition ([12]; BGB IC40 combo, at 0.005 µM): -10.2% and -27.7%
- inhibition ([12]; BGB IC40 combo, at 0.05 µM): -9.66% and -9.28%
- inhibition ([12]; at 0.5 µM): -11.2% (inactive) and -22.9% (inactive)
- inhibition ([12]; cisplatin combo, at 0.05 µM): -15.3% and -13.2%
- inhibition ([12]; cisplatin combo, at 0.5 µM): -16.4% and -10.9%
- inhibition ([12]; cisplatin combo, at 5 µM): -14% and -10.1%
- inhibition ([12]; measured here: 5 uM single agent, at 5 µM): -11.5% and -12.4%
- inhibition ([13]; at 0.5 µM): 0.33% (inactive) and -0.18% (inactive)
- inhibition ([13]; measured here: with BGB IC20, at 0.5 µM): 0.483% and -9.65%
- inhibition ([13]; measured here: with BGB IC20, at 5 µM): 26.3% and 10.4%
- inhibition ([13]; measured here: with cisplatin IC20, at 0.5 µM): -3.56% and 12.2%
- inhibition ([13]; measured here: with cisplatin IC20, at 5 µM): 24.2% and 27.5%
- inhibition ([13]; single agent, at 5 µM): 18.4% and 13.9%
- inhibition ([14]; at 0.5 µM): -13.8% (inactive) and -2.54% (inactive)
- inhibition ([14]; measured here: BGB combination, at 0.5 µM): -10.6% and -7.29%
- inhibition ([14]; measured here: BGB combination, at 5 µM): -5.66% and 0.993%
- inhibition ([14]; measured here: cisplatin combination, at 0.5 µM): -25.1% and 2.46%
- inhibition ([14]; measured here: cisplatin combination, at 5 µM): -15.3% and 18.8%
- inhibition ([15]; at 0.5 µM): 2.15% (inactive) and 0.779% (inactive)
- inhibition ([15]; cisplatin combination, at 0.5 µM): 8.01% and -20.4%
- inhibition ([15]; cisplatin combination, at 5 µM): -145% and 19.9%
- inhibition ([15]; measured here: BGB IC40 combination 0.05 uM, at 0.05 µM): -20.5% and 21.4%
- inhibition ([15]; single agent, at 5 µM): 2.48% and 3.3%
- inhibition ([16]; at 0.5 µM): -9.94% (inactive) and 3.3% (inactive)
- inhibition ([16]; cisplatin combo, at 5 µM): 1.27% and 18.1%
- inhibition ([16]; measured here: BGB IC40 combination, at 0.05 µM): -31.8% and 8.24%
- inhibition ([16]; measured here: combination with cisplatin, at 0.5 µM): -21.5% and 43%
- inhibition ([16]; single agent, at 5 µM): 12.1% and 14.4%

SMILES: COc1nc(C)cnc1NS(=O)(=O)c1cccnc1-c1ccc(-c2nnco2)cc1
- outcome [1]: inactive
- outcome [2]: inactive
- outcome [3]: inactive
- outcome [17]: inactive
- outcome [18]: inactive
- outcome [5]: inactive
- outcome [6]: inactive
- outcome [7]: inactive
- fold change [8, 21]: 0.916 (inactive)
- fold change [8, 22]: 0.943
- cell count [8, 23]: 8060
- cell count [8, 24]: 8800
- SSMD [19]: 2.08
- cell count [19]: 7220
- plate-normalised HSF1 focus index [19]: 1.13 (inactive)
- z-score [9, 25]: -0.393 (inactive)
- z-score [9, 26]: 0.676
- viability ([20]; at 0.000305 µM, OCI-C5x cells, with rucaparib 10 µM, 100% = cells with rucaparib alone): 110% (inactive)
- viability ([20]; at 0.000305 µM, OCI-C5x cells, without rucaparib): 112% (inactive)
- viability ([20]; at 0.000305 µM, OCI-P5x cells, with rucaparib 20 µM, 100% = cells with rucaparib alone): 102% (inactive)
- viability ([20]; at 0.000305 µM, OCI-P5x cells, without rucaparib): 109% (inactive)
- viability ([20]; at 0.00122 µM, OCI-C5x cells, with rucaparib 10 µM, 100% = cells with rucaparib alone): 108% (inactive)
- viability ([20]; at 0.00122 µM, OCI-C5x cells, without rucaparib): 117% (inactive)
- viability ([20]; at 0.00122 µM, OCI-P5x cells, with rucaparib 20 µM, 100% = cells with rucaparib alone): 106% (inactive)
- viability ([20]; at 0.00122 µM, OCI-P5x cells, without rucaparib): 109% (inactive)
- viability ([20]; at 0.00488 µM, OCI-C5x cells, with rucaparib 10 µM, 100% = cells with rucaparib alone): 98.1% (active)
- viability ([20]; at 0.00488 µM, OCI-C5x cells, without rucaparib): 114% (inactive)
- viability ([20]; at 0.00488 µM, OCI-P5x cells, with rucaparib 20 µM, 100% = cells with rucaparib alone): 104% (inactive)
- viability ([20]; at 0.00488 µM, OCI-P5x cells, without rucaparib): 109% (inactive)
- viability ([20]; at 0.0195 µM, OCI-C5x cells, with rucaparib 10 µM, 100% = cells with rucaparib alone): 111% (inactive)
